Laboratory results reported in PubChem BioAssay (NCATS).
Values joined by “and” are separate entries in the source; they are usually repeats but may differ in a detail not shown here. Equal values may be shown once. Values without a mark were called inactive. Records with an inconclusive call do not appear. Active and inactive are the calls of the source. Unless noted, calls follow the shape of the dose curve; as a rule, active = well fitted inhibition curve with a large enough effect; inconclusive = small, poorly fitted or top-dose-only effect; inactive = flat fitted curve, though single readings scatter.

Experiments:
[1] = Drug repurposing screens with cells derived from glioblastoma tumor samples (AID 1345199); details: GBM patient neurospheres viability, ATP luminescence, 48 h; also: nearly all actives have a fitted effect of over 40% in size; also: potency is read from the fitted curve at half-maximal effect; as to activity, negative = cell killing: % is scaled to controls: 0 for no effect and ±100 for the full control effect
In short: (§1)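 Four patient lines of CD133+ GBM neurospheres were screened at several concentrations; hits were retested in those lines plus three slower-growing GBM lines, using 48-hour treatment and ATP-based viability.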

[2] = system: astro; test: as above; details: viability, ATP luminescence, 48 h; series mostly up to 45.9 µM
In short: as §1

[3] = molecular target: Nuclear receptor subfamily 1 group I member 2 (Rattus norvegicus) (UniProt Q9R1A7); test: qHTS assay for small molecule activators of the rat pregnane X receptor (rPXR) signaling pathway (AID 651751; call rule not given here; also: 0% is about no effect); details: rPXR reporter cells, luciferase (One-Glo), 24 h
Chain of Nuclear receptor subfamily 1 group I member 2 (Rattus norvegicus) (Q9R1A7 whole entry, looked up): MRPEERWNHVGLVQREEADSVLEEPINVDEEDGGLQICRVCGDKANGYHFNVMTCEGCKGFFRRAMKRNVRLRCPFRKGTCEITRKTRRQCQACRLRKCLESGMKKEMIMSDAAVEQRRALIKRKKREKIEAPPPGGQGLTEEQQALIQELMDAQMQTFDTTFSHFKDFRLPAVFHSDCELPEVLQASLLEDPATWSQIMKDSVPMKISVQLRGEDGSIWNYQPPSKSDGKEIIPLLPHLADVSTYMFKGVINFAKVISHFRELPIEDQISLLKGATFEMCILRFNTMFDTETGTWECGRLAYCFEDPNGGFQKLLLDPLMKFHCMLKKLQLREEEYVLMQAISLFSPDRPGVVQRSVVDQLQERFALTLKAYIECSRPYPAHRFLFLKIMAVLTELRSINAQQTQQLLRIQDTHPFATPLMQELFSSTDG

[4] = qHTS assay for small molecule activators of the human pregnane X receptor (PXR) signaling pathway (AID 720659; call rule not given here; also: 0% is about no effect); details: DPX-2 HepG2 CYP3A4-luciferase, 24 h; series mostly up to 92.3 µM
[5] = at 45.9 µM (top of the series), tumour line B
[6] = at 45.9 µM (top of the series), tumour line D
[7] = at 46 µM (top of the series), tumour line A
[8] = at 46.1 µM (top of the series), tumour line C
[9] = at 20 µM (top of the series), tumour line C
[10] = at 21.2 µM (top of the series), tumour line B
[11] = at 21.2 µM (top of the series), tumour line D
[12] = at 21.3 µM (top of the series), tumour line A

CC[C@@H]1/C=C(\C)C[C@H](C)C[C@H](OC)[C@H]2O[C@@](O)(C(=O)C(=O)N3CCCC[C@H]3C(=O)O[C@H](/C(C)=C/[C@@H]3CC[C@@H](Cl)[C@H](OC)C3)[C@H](C)[C@@H](O)CC1=O)[C@H](C)C[C@@H]2OC
activity, negative = cell killing [1, 5]: -7.85%
activity, negative = cell killing [1, 6]: -16.3%
activity, negative = cell killing [1, 7]: -14.1%
activity, negative = cell killing [1, 8]: -18.5%
Potency [2]: inactive

CCN(CC)C(=S)S
activity, negative = cell killing [1, 5]: -1.95%
activity, negative = cell killing [1, 6]: -9.18%
activity, negative = cell killing [1, 7]: -29.6%
activity, negative = cell killing [1, 8]: -13.5%
Potency [2]: inactive

O=C(O)/C=C/c1ccccc1
activity, negative = cell killing [1, 5]: -13.6%
activity, negative = cell killing [1, 6]: 12.4%
activity, negative = cell killing [1, 7]: -20.1%
activity, negative = cell killing [1, 8]: 7.51%
Potency [2]: inactive

COc1cc2c(cc1OC)[C@@H](Cc1cc(OC)c(OC)c(OC)c1)[N+](C)(CCCOC(=O)CC/C=C/CCC(=O)OCCC[N+]1(C)CCc3cc(OC)c(OC)cc3[C@H]1Cc1cc(OC)c(OC)c(OC)c1)CC2 (stereo partly drawn)
activity, negative = cell killing [1, 5]: -17.7% and -2.67%
activity, negative = cell killing [1, 6]: -12.5% and -11.6%
activity, negative = cell killing [1, 7]: -22.5%
activity, negative = cell killing [1, 8]: -14.7% and -8.1%
Potency [2]: inactive

C=O
activity, negative = cell killing [1, 5]: -5.16%
activity, negative = cell killing [1, 6]: -12.4%
activity, negative = cell killing [1, 7]: -10.6%
activity, negative = cell killing [1, 8]: 0.841%
Potency [2]: inactive

CC(/C=C/C=C(\C)C(=O)O[C@@H]1O[C@H](CO[C@@H]2O[C@H](CO)[C@@H](O)[C@H](O)[C@H]2O)[C@@H](O)[C@H](O)[C@H]1O)=C\C=C\C=C(C)\C=C\C=C(/C)C(=O)O[C@@H]1O[C@H](CO[C@@H]2O[C@H](CO)[C@@H](O)[C@H](O)[C@H]2O)[C@@H](O)[C@H](O)[C@H]1O
activity, negative = cell killing [1, 5]: -13.5%
activity, negative = cell killing [1, 6]: 5.42%
activity, negative = cell killing [1, 7]: -21.7%
activity, negative = cell killing [1, 8]: 10.7%
Potency [2]: inactive

CC(C)CCCCCCc1ccc(O)cc1
activity, negative = cell killing [1, 5]: -21.6%
activity, negative = cell killing [1, 6]: -27.3%
activity, negative = cell killing [1, 8]: -24.2%
Potency ([1]; tumour line A): 22.4 µM (active)
Potency [2]: inactive
max response [3]: -1.23%

O=C1NCCN1c1ncc([N+](=O)[O-])s1
activity, negative = cell killing [1, 9]: -26.4%
activity, negative = cell killing [1, 10]: -0.147%
activity, negative = cell killing [1, 11]: -24%
activity, negative = cell killing [1, 12]: -10.3%
Potency [2]: inactive

CC(C)O
activity, negative = cell killing [1, 5]: -6.9%
activity, negative = cell killing [1, 6]: -24.5%
activity, negative = cell killing [1, 7]: -15.4%
activity, negative = cell killing [1, 8]: -14.2%
Potency [2]: inactive
max response [3]: -7.02%
outcome [4]: inactive

CC(=O)N=c1sc(S(N)(=O)=O)nn1C
activity, negative = cell killing [1, 9]: -7.38%
activity, negative = cell killing [1, 10]: -5.71%
activity, negative = cell killing [1, 11]: -24.8%
activity, negative = cell killing [1, 12]: -18.1%
Potency [2]: inactive

C=CCOc1ccc(CC(=O)O)cc1Cl
activity, negative = cell killing [1, 5]: 0.88%
activity, negative = cell killing [1, 6]: 1.11%
activity, negative = cell killing [1, 7]: -23%
activity, negative = cell killing [1, 8]: 0.211%
Potency [2]: inactive
